Laboratory results published in PubChem BioAssay AID1159580 (chemical genetic matrix, 2015).
Among all 5,500 compounds or so, about 2,000 (36%) were called active. Roughly 18% stayed inconclusive and do not appear here. No stated cut-off is given here; in the data, active means normalized growth mostly below about 0.91 (no sharp cut-off); inconclusive means no clear call, values can overlap the other calls; inactive means mostly above about 0.92. The list shows a part of the results.

Experiment: chemical genetic growth profiling, strain panel (AID 1159580);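 further: tested at 20 µM; growth read once vehicle control cultures reached saturation at 30 °C; 1 = growth at the plate median or of vehicle wells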
Details: growth OD

Measured: normalized growth

COc1cc2c(cc1/C=C/C(=O)c1cc(OC)c(OC)cc1OC)OCO2
inactive: S. cerevisiae deletion strains, locus YBR021W, strain FUR4, stronger effect = lower value 1.14 | S. cerevisiae deletion strains, locus YBR229C, strain ROT2, stronger effect = lower value 0.968 | S. cerevisiae deletion strains, locus YCL029C, strain bik1, stronger effect = lower value 1.02 | S. cerevisiae deletion strains, locus YDL035C, strain GPR1, stronger effect = lower value 1 | S. cerevisiae deletion strains, locus YDL074C, strain BRE1, stronger effect = lower value 1.05 | S. cerevisiae deletion strains, locus YDL101C, strain DUN1, stronger effect = lower value 0.994 | S. cerevisiae deletion strains, locus YDL134C, strain PPH21, stronger effect = lower value 1.01 | S. cerevisiae deletion strains, locus YDL185W, strain tfp1, stronger effect = lower value 1 | S. cerevisiae deletion strains, locus YDL192W, strain arf1, stronger effect = lower value 1.01 | S. cerevisiae deletion strains, locus YDR101C, strain arx1, stronger effect = lower value 0.998 | S. cerevisiae deletion strains, locus YDR150W, strain NUM1, stronger effect = lower value 1.02 | S. cerevisiae deletion strains, locus YDR162C, strain NBP2, stronger effect = lower value 0.974 | S. cerevisiae deletion strains, locus YDR318W, strain mcm21, stronger effect = lower value 1.01 | S. cerevisiae deletion strains, locus YDR388W, stronger effect = lower value 1.02 | S. cerevisiae deletion strains, locus YDR502C, strain sam2, stronger effect = lower value 1.02 | S. cerevisiae deletion strains, locus YEL061C, strain CIN8, stronger effect = lower value 1 | S. cerevisiae deletion strains, locus YER110C, stronger effect = lower value 1.02 | S. cerevisiae deletion strains, locus YER155C, strain BEM2, stronger effect = lower value 1.02 | S. cerevisiae deletion strains, locus YER167W, strain BCK2, stronger effect = lower value 1.03 | S. cerevisiae deletion strains, locus YGL078C, strain dbp3, stronger effect = lower value 0.997 | S. cerevisiae deletion strains, locus YGL086W, strain mad1, stronger effect = lower value 1.01 | S. cerevisiae deletion strains, locus YGL248W, strain PDE1, stronger effect = lower value 0.996 | S. cerevisiae deletion strains, locus YGR135W, strain pre9, stronger effect = lower value 1.01 | S. cerevisiae deletion strains, locus YGR229C, strain SMI1, stronger effect = lower value 1.01 | S. cerevisiae deletion strains, locus YGR252W, strain gcn5, stronger effect = lower value 1.08 | S. cerevisiae deletion strains, locus YHR030C, strain SLT2, stronger effect = lower value 1.02 | S. cerevisiae deletion strains, locus YHR079C, strain IRE1 (second series), stronger effect = lower value 1 | S. cerevisiae deletion strains, locus YHR094C, strain hxt1, stronger effect = lower value 1.01 | S. cerevisiae deletion strains, locus YHR129C, strain ARP1, stronger effect = lower value 1.02 | S. cerevisiae deletion strains, locus YHR200W, strain rpn10, stronger effect = lower value 1.02 | S. cerevisiae deletion strains, locus YIL066C, strain RNR3, stronger effect = lower value 1.01 | S. cerevisiae deletion strains, locus YIL073C, strain SPO22, stronger effect = lower value 1.06 | S. cerevisiae deletion strains, locus YIL125W, strain kgd1, stronger effect = lower value 1.03 | S. cerevisiae deletion strains, locus YIR030C, strain dcg1, stronger effect = lower value 1.01 | S. cerevisiae deletion strains, locus YJL095W, strain BCK1, stronger effect = lower value 1 | S. cerevisiae deletion strains, locus YJL134W, strain LCB3, stronger effect = lower value 1.01 | S. cerevisiae deletion strains, locus YJL168C, strain set2, stronger effect = lower value 1.01 | S. cerevisiae deletion strains, locus YJL187C, strain SWE1 (second series), stronger effect = lower value 1 | S. cerevisiae deletion strains, locus YJR043C, strain POL32, stronger effect = lower value 1.02 | S. cerevisiae deletion strains, locus YKL009W, strain mrt4, stronger effect = lower value 1.02 | S. cerevisiae deletion strains, locus YKL068W, stronger effect = lower value 1 | S. cerevisiae deletion strains, locus YKL085W, strain MDH1 (second series), stronger effect = lower value 1 | S. cerevisiae deletion strains, locus YKL085W, strain MDH1, stronger effect = lower value 1 | S. cerevisiae deletion strains, locus YKL190W, strain CNB1, stronger effect = lower value 0.994 | S. cerevisiae deletion strains, locus YKR001C, strain vps1, stronger effect = lower value 1.02 | S. cerevisiae deletion strains, locus YLR039C, strain RIC1, stronger effect = lower value 0.994 | S. cerevisiae deletion strains, locus YLR058C, strain SHM2, stronger effect = lower value 0.998 | S. cerevisiae deletion strains, locus YLR102C, strain apc9, stronger effect = lower value 1.02 | S. cerevisiae deletion strains, locus YLR262C, strain YPT6, stronger effect = lower value 1.01 | S. cerevisiae deletion strains, locus YLR268W, strain sec22, stronger effect = lower value 1.02 | S. cerevisiae deletion strains, locus YLR330W, strain CHS5, stronger effect = lower value 1.02 | S. cerevisiae deletion strains, locus YLR342W, strain FKS1 (second series), stronger effect = lower value 1.06 | S. cerevisiae deletion strains, locus YLR371W, strain rom2, stronger effect = lower value 1.02 | S. cerevisiae deletion strains, locus YLR418C, strain cdc73, stronger effect = lower value 1.04 | S. cerevisiae deletion strains, locus YML016C, strain PPZ1, stronger effect = lower value 1.01 | S. cerevisiae deletion strains, locus YML032C, strain rad52, stronger effect = lower value 1.02 | S. cerevisiae deletion strains, locus YML124C, strain tub3, stronger effect = lower value 0.995 | S. cerevisiae deletion strains, locus YMR078C, strain ctf18, stronger effect = lower value 1.03 | S. cerevisiae deletion strains, locus YMR223W, strain ubp8, stronger effect = lower value 1.01 | S. cerevisiae deletion strains, locus YMR263W, strain SAP30, stronger effect = lower value 1 | S. cerevisiae deletion strains, locus YMR307W, strain GAS1, stronger effect = lower value 1.21 | S. cerevisiae deletion strains, locus YNL067W, strain RPL9B, stronger effect = lower value 0.998 | S. cerevisiae deletion strains, locus YNL128W, strain TEP1, stronger effect = lower value 0.996 | S. cerevisiae deletion strains, locus YNL153C, strain GIM3, stronger effect = lower value 0.983 | S. cerevisiae deletion strains, locus YNL233W, strain BNI4, stronger effect = lower value 1.02 | S. cerevisiae deletion strains, locus YNL250W, strain rad50, stronger effect = lower value 1.01 | S. cerevisiae deletion strains, locus YNL271C, strain bni1, stronger effect = lower value 1.01 | S. cerevisiae deletion strains, locus YNL298W, strain CLA4, stronger effect = lower value 1.02 | S. cerevisiae deletion strains, locus YNL307C, strain MCK1, stronger effect = lower value 1.03 | S. cerevisiae deletion strains, locus YNL322C, strain KRE1, stronger effect = lower value 1.01 | S. cerevisiae deletion strains, locus YNR052C, strain pop2, stronger effect = lower value 1.01 | S. cerevisiae deletion strains, locus YOL006C, strain TOP1, stronger effect = lower value 1.27 | S. cerevisiae deletion strains, locus YOL012C, strain htz1 1.18 | S. cerevisiae deletion strains, locus YOL147C, strain pex11, stronger effect = lower value 1.01 | S. cerevisiae deletion strains, locus YOR061W, strain CKA2, stronger effect = lower value 0.975 | S. cerevisiae deletion strains, locus YOR069W, strain VPS5, stronger effect = lower value 1.01 | S. cerevisiae deletion strains, locus YOR136W, strain idh2, stronger effect = lower value 1.02 | S. cerevisiae deletion strains, locus YOR144C, strain elg1, stronger effect = lower value 1 | S. cerevisiae deletion strains, locus YOR184W, strain ser1, stronger effect = lower value 0.993 | S. cerevisiae deletion strains, locus YOR316C, strain cot1, stronger effect = lower value 1.04 | S. cerevisiae deletion strains, locus YPL055C, strain LGE1, stronger effect = lower value 1.05 | S. cerevisiae deletion strains, locus YPR119W, strain clb2, stronger effect = lower value 1.01 | S. cerevisiae deletion strains, locus YPR141C, strain kar3, stronger effect = lower value 1.01 | S. cerevisiae deletion strains, locus YPR163C, strain tif3, stronger effect = lower value 1.01 | S. cerevisiae deletion strains, locus YPR167C, strain met16, stronger effect = lower value 1.01 | S. cerevisiae deletion strains, strain wtn01, stronger effect = lower value 1.01 | S. cerevisiae strains, strain wild type, stronger effect = lower value 1.01
